The values below come from paper PMC4081100, “A DNA-binding-site landscape and regulatory network analysis for NAC transcription factors in Arabidopsis thaliana”.

What all share (assay): universal protein binding microarray (PBM); transcription factors of Arabidopsis thaliana; high values mean tight binding
Conditions in all cases: protein: recombinant; tags: GST; chain copies: 2; dsDNA, one strand shown

One test deals with T1, GST-ANAC092(1-176) (Arabidopsis thaliana, UniProt Q9FKA0 1-176).
T1 sequence: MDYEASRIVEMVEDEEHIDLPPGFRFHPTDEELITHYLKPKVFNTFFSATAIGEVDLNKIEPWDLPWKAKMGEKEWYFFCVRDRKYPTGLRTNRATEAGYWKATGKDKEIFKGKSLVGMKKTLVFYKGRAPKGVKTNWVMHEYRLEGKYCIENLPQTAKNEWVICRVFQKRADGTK
The gist of the method: (§1)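 GST-tagged NAC-domain, full-length or DNA-binding-domain proteins were induced in cells, with zinc acetate added for zinc-finger proteins. They were purified on glutathione–Sepharose 4B and quantified by A280 or anti-GST western blot. Each was applied at 200 to 500 nM final, in duplicate, to custom all-10-mer Agilent 4 × 180K arrays made double-stranded by primer extension, with gapped and ungapped 8-mers scored. Binding is the normalised enrichment score (E-score).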

The next test addresses GST-NTL6(1-168) (Arabidopsis thaliana, UniProt Q9SCK6 1-168). The gist of the method:
as §1

The target in another test is T2, GST-ANAC019 NAC domain (Arabidopsis thaliana, UniProt Q9C932 14-162).
T2 sequence: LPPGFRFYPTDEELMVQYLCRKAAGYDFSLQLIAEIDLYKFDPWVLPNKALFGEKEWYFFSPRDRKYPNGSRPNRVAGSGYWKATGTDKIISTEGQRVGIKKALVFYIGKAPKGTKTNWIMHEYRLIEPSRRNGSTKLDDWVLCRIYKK
In short, it runs like this:
as §1

The target in a further test is T3, GST-ANAC055(1-171) (Arabidopsis thaliana, UniProt Q9LDY8 1-171).
T3 sequence: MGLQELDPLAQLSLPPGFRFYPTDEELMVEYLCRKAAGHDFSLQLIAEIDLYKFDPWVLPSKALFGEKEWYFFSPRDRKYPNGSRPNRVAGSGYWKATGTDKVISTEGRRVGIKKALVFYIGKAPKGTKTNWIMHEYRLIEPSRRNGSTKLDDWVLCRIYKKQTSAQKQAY
The gist of the method:
as §1

A further test has as its target T4, GST-ATAF1 NAC domain (Arabidopsis thaliana, UniProt Q39013 7-158).
T4 sequence: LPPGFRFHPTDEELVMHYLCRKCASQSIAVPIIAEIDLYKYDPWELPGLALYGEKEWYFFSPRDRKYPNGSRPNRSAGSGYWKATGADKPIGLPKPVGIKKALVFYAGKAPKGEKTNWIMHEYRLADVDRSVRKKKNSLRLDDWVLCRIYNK
In short, it runs like this: as §1

Test [1] has as its target T5, GST-ANAC092(1-285) full length (Arabidopsis thaliana, UniProt Q9FKA0 1-285).
T5 sequence: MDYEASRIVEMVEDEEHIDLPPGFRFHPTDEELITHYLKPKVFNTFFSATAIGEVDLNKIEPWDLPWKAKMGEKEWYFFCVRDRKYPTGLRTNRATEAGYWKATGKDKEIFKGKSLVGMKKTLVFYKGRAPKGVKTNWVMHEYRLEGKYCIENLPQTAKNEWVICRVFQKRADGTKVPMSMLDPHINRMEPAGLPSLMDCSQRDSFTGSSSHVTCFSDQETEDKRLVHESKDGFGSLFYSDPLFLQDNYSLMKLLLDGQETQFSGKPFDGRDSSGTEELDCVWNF
The gist of the method:
as §1

Another test concerns the target T6, GST-NAP(1-166) (Arabidopsis thaliana, UniProt O49255 1-166).
T6 sequence: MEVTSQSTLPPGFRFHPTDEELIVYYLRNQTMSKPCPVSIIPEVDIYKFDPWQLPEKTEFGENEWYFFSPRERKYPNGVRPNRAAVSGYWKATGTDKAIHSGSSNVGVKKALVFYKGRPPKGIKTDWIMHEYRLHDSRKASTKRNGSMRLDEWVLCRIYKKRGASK
In short, it runs like this: as §1

Another test concerns the target T7, GST-NST2(1-184) (Arabidopsis thaliana, UniProt Q9M274 1-184).
T7 sequence: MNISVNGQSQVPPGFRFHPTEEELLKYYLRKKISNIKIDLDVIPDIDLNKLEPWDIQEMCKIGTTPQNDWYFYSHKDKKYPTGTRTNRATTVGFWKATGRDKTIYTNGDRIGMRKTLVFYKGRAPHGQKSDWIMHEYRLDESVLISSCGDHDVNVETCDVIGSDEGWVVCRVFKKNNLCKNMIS
The gist of the method: as §1

The target of a further test is T8, GST-NTL8 NAC domain (Arabidopsis thaliana, UniProt Q9XIN7 14-156).
T8 sequence: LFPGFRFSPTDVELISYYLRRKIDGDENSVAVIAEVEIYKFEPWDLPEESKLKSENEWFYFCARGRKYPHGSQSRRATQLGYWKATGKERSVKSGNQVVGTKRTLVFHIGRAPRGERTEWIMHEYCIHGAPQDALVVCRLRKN
In short, it runs like this: as §1

The target in another test is T9, GST-SND1(1-203) (Arabidopsis thaliana, UniProt Q9LPI7 1-203).
T9 sequence: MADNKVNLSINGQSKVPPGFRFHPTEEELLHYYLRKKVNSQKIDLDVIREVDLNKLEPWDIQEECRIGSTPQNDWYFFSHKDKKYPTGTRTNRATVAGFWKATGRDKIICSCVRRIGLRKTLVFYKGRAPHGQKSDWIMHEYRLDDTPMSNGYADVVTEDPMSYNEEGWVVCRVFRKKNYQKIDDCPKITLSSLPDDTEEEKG
The gist of the method: as §1

The target of another test is T10, GST-VND3 NAC domain (Arabidopsis thaliana, UniProt Q9FH59 12-162).
T10 sequence: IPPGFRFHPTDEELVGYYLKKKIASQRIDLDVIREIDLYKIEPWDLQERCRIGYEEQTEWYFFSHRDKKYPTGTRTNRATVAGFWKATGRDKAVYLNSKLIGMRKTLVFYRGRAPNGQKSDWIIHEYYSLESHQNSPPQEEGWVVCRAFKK
In short, it runs like this:
as §1

Another test addresses T11, GST-VND7 NAC domain (Arabidopsis thaliana, UniProt Q9C8W9 9-158).
T11 sequence: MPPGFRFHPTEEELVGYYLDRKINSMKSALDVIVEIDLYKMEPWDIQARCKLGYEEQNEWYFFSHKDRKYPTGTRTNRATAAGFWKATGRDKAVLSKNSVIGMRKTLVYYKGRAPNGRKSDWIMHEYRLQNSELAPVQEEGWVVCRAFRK
The gist of the method: as §1

Chain of GST-NTL6(1-168) (Q9SCK6 1-168): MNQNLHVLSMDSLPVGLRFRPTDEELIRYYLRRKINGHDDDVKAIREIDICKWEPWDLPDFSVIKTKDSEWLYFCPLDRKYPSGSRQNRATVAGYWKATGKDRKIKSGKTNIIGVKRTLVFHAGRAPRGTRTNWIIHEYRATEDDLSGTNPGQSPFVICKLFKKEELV

For the sequence ATTCCGTA, the binding signal with GST-ANAC092(1-176) is 0.209 E-score; with GST-NTL6(1-168), 0.17 E-score; with GST-ANAC019 NAC domain, 0.456 E-score; in the test with GST-ANAC055(1-171) it was 0.385 E-score; with GST-ATAF1 NAC domain it was 0.308 E-score; in test [1] it was 0.342 E-score. Besides, the binding signal in the test with GST-NAP(1-166) worked out at 0.381 E-score; with GST-NST2(1-184) it was 0.194 E-score; with GST-NTL8 NAC domain, 0.0978 E-score; in the test with GST-SND1(1-203) it was 0.239 E-score; in the test with GST-VND3 NAC domain it was 0.434 E-score; with GST-VND7 NAC domain it was 0.374 E-score.
As to TACGCAAA, the binding signal was determined as 0.469 E-score with GST-ANAC092(1-176); 0.104 E-score with GST-NTL6(1-168); 0.385 E-score with GST-ANAC019 NAC domain; 0.315 E-score in the test with GST-ANAC055(1-171); 0.323 E-score in the test with GST-ATAF1 NAC domain; 0.469 E-score in test [1]. For the same sequence, the binding signal amounted to 0.355 E-score with GST-NAP(1-166); 0.393 E-score with GST-NST2(1-184); 0.0978 E-score with GST-NTL8 NAC domain; 0.473 E-score with GST-SND1(1-203); 0.405 E-score with GST-VND3 NAC domain; 0.334 E-score in the test with GST-VND7 NAC domain.
With GTACGCTA, the binding signal was determined as 0.428 E-score in the test with GST-ANAC092(1-176); 0.0905 E-score with GST-NTL6(1-168); 0.124 E-score with GST-ANAC019 NAC domain; 0.165 E-score with GST-ANAC055(1-171); 0.238 E-score with GST-ATAF1 NAC domain; 0.449 E-score in test [1]. The binding signal came out at 0.219 E-score in the test with GST-NAP(1-166); 0.288 E-score with GST-NST2(1-184); 0.129 E-score with GST-NTL8 NAC domain; 0.447 E-score in the test with GST-SND1(1-203); 0.15 E-score in the test with GST-VND3 NAC domain; 0.233 E-score with GST-VND7 NAC domain.
Turning to GAACACGC, the binding signal with GST-ANAC092(1-176) turned out to be 0.382 E-score; in the test with GST-NTL6(1-168) it was 0.0566 E-score; with GST-ANAC019 NAC domain, 0.289 E-score; with GST-ANAC055(1-171), 0.237 E-score; in the test with GST-ATAF1 NAC domain it was 0.19 E-score; in [1] it was 0.427 E-score. In addition, the binding signal stood at 0.248 E-score in the test with GST-NAP(1-166); 0.205 E-score with GST-NST2(1-184); 0.158 E-score in the test with GST-SND1(1-203); 0.138 E-score in the test with GST-VND3 NAC domain; 0.174 E-score with GST-VND7 NAC domain.
Consider ATTCCGTG, for which the binding signal is 0.408 E-score in the test with GST-ANAC092(1-176); 0.129 E-score in the test with GST-NTL6(1-168); 0.438 E-score in the test with GST-ANAC019 NAC domain; 0.448 E-score in the test with GST-ANAC055(1-171); 0.3 E-score in the test with GST-ATAF1 NAC domain; 0.401 E-score in [1]. Moreover, the binding signal was found to be 0.329 E-score with GST-NAP(1-166); 0.251 E-score with GST-NST2(1-184); 0.135 E-score with GST-SND1(1-203); 0.386 E-score in the test with GST-VND3 NAC domain; 0.41 E-score in the test with GST-VND7 NAC domain.
On to ACGGAAGC, for which the binding signal came out at 0.299 E-score with GST-ANAC092(1-176); 0.0877 E-score in the test with GST-NTL6(1-168); 0.436 E-score in the test with GST-ANAC019 NAC domain; 0.374 E-score in the test with GST-ANAC055(1-171); 0.289 E-score in the test with GST-ATAF1 NAC domain; 0.298 E-score in [1]. Besides, the binding signal was found to be 0.236 E-score in the test with GST-NAP(1-166); 0.257 E-score with GST-NST2(1-184); 0.209 E-score with GST-SND1(1-203); 0.385 E-score with GST-VND3 NAC domain; 0.266 E-score with GST-VND7 NAC domain.
With ACACGGAA, the binding signal with GST-ANAC092(1-176) is 0.464 E-score; with GST-NTL6(1-168) it was 0.0747 E-score; with GST-ANAC019 NAC domain it was 0.486 E-score; with GST-ANAC055(1-171) it was 0.481 E-score; in the test with GST-ATAF1 NAC domain, 0.376 E-score; in test [1], 0.458 E-score. Moreover, the binding signal with GST-NAP(1-166) came to 0.45 E-score; with GST-NST2(1-184) it was 0.328 E-score; with GST-SND1(1-203), 0.057 E-score; with GST-VND3 NAC domain, 0.467 E-score; with GST-VND7 NAC domain, 0.479 E-score.
